# Assay results from the supplement of paper PMC6555819.
# What was measured:
# Assay in all cases: PBM binding z-score (relative to random genomic background probes); higher = stronger binding; sequences stand for … in GC…GCGATTGACAGCGTAGAATGAAGG
# [1] = test system: PPARg:RXRa DBDmut IVT, anti-RXR (DBD mutation: RXRa K156A/R161A, NR concentration 270 nM, RXRa partner concentration 90 nM)
# In short: (§1)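 Binding buffer was PBS pH 7.4 with 2% milk, 0.02% Triton X-100, 1 mM DTT, 0.2 mg/mL BSA and 0.4 mg/ml salmon testes DNA. In it, ligand-free nuclear receptor dimers were incubated 1 h on custom Agilent 4×180K protein-binding microarrays carrying double-stranded probes. Antibodies against each partner (one per run) detected binding, and z-scores were calculated against random background probes after regression normalization of scanned fluorescence.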
# [2] = test system: PPARg:RXRa IVT, anti-PPARg (NR concentration 270 nM, RXRa partner concentration 90 nM)
# In short: as §1
# [3] = test system: PPARg DBDmut:RXRa IVT, anti-PPARg (DBD mutation: PPARg1 K132A/R137A, NR concentration 270 nM, RXRa partner concentration 90 nM)
# In short: as §1
# [4] = test system: PPARg DBDmut IVT, anti-PPARg (DBD mutation: PPARg1 K132A/R137A, NR concentration 270 nM)
# In short: as §1
# [5] = test system: PPARg homodimer (NR concentration 180 nM)
# In short: as §1
# [6] = test system: PXR:RXRa (NR concentration 270 nM, RXRa partner concentration 90 nM)
# In short: as §1
# [7] = test system: PXR homodimer (NR concentration 270 nM)
# In short: as §1
# [8] = test system: RARa:RXR (NR concentration 270 nM, RXRa partner concentration 90 nM)
# In short: as §1
# [9] = test system: RARa homodimer (NR concentration 270 nM)
# In short: as §1
# [10] = test system: RARb:RXRa (NR concentration 270 nM, RXRa partner concentration 90 nM)
# In short: as §1
# [11] = test system: RARb homodimer (NR concentration 270 nM)
# In short: as §1
# [12] = test system: RARg:RXRa (NR concentration 270 nM, RXRa partner concentration 90 nM)
# In short: as §1
# [13] = test system: RARg homodimer (NR concentration 270 nM)
# In short: as §1
# [14] = test system: RXRa DBDmut IVT, anti-RXR (DBD mutation: RXRa K156A/R161A, NR concentration 90 nM)
# In short: as §1
# [15] = test system: RXRa homodimer (NR concentration 180 nM)
# In short: as §1
# [16] = test system: THRa:RXRa (NR concentration 90 nM, RXRa partner concentration 90 nM)
# In short: as §1
# [17] = test system: THRa homodimer (NR concentration 90 nM)
# In short: as §1
# [18] = test system: VDR homodimer (NR concentration 270 nM)
# In short: as §1
Sequence,PBM binding z-score [1],PBM binding z-score [2],PBM binding z-score [3],PBM binding z-score [4],PBM binding z-score [5],PBM binding z-score [6],PBM binding z-score [7],PBM binding z-score [8],PBM binding z-score [9],PBM binding z-score [10],PBM binding z-score [11],PBM binding z-score [12],PBM binding z-score [13],PBM binding z-score [14],PBM binding z-score [15],PBM binding z-score [16],PBM binding z-score [17],PBM binding z-score [18]
GGAACGAGTGCATTCGAGTTGATAGCATGGCGAT,-0.308,-0.6,-1.05,-0.767,-1.32,2.91,3.49,-0.0398,-1.2,-0.311,-0.91,-0.352,0.0126,3.87,-0.0218,1.92,-1.23,4.44
CCTTCTGGGCCATCAGGTCATTGATATCAACGTT,4.77,5.03,0.4,0.236,1.37,1.64,0.618,2.31,0.159,2.28,2.61,2.3,2.36,0.59,1.46,3.19,2.98,1.83
AGTCAAAGTTCACTAGGTAACGTACGATTCAGCT,3.29,5.13,1.36,1.27,3.23,4.37,3.12,3.45,1.53,4.71,4.12,4.87,5.61,4.41,3.85,2.2,0.165,4
CCTACGGGGCCATCAGGTCATTGATATCAACGTT,1.08,2.4,-0.644,-0.657,1.9,2.18,0.639,2.97,0.686,2.86,3.1,3.1,2.83,0.971,2.02,3.6,2.97,2.45
CCAGACAGCTGAGAAGGTAACTCAGCCTCGATTA,-0.628,-0.629,-0.497,-0.867,0.219,-0.733,0.0352,-0.488,-0.132,-1.71,-0.378,-0.436,-0.0751,-0.0865,-0.206,-0.157,-0.306,-0.494
AGAATGAGGTTATTAAGATCACGGAATTGCGGTC,3.48,3.23,1.05,1.25,1.1,1.55,1.01,1.86,0.114,1.43,0.99,1.37,1.01,2.19,2.01,2.42,0.72,1.73
TGTCAAAGTTCAAAGTTAACGTAAGTATCCACAC,0.374,4.24,1.16,1.99,2.65,5.04,4.24,4.46,1.12,5.12,3.88,5.8,5.72,4.53,5.86,2.62,0.00571,4.02
TCTTGTAGACCAGCAGGTTAAGAAAGCTGGCCAA,1.63,0.1,-1.37,-0.977,-0.0673,0.0995,-0.534,0.371,-0.568,0.179,0.0516,-0.0399,-0.6,0.357,0.393,0.00833,-0.609,-0.234
CGTCCAAGGTCATCAGGTCAGTGAAAGCGACGTG,3.92,4.54,1.13,-0.42,3.58,4.88,1.66,5.46,1.46,5.43,5.08,6.56,6.99,4.23,6.63,4.34,3.86,3.8
TCGAGTAGGTTAGGGGCATTCCGAATGGCGTCGA,2.28,1.28,-1.42,-0.881,0.639,0.385,-0.429,0.334,-0.756,1.06,0.646,0.44,-0.221,0.278,0.54,0.556,-0.0824,0.859
ATCGGAAGGTCGTGAGGTGAGTATACAGAAAGGC,-0.372,1.37,-0.0584,0.491,1.77,1.71,0.639,2.72,1.05,2.83,2.27,3.03,2.55,0.762,3.05,2.83,1.76,1.04
CAAACTAGGTCACCGGAAGGTCGAAGTCCGCATG,8.58,9.05,2.73,2.92,3.05,3.91,0.000336,4.49,1.1,4.8,4.74,6.69,6,1.66,4.65,4.04,2.22,1.97
TCTTGTAGATCAACAGGAGGTTAAGCAAGATCGA,1.61,0.884,0.4,0.795,-0.0893,0.934,0.136,1.22,-0.27,0.659,0.427,0.916,0.301,0.224,1.01,1.24,-0.612,-0.456
ATACCAAGGTGATCGTGAGCTCGTTGATACTAAC,0.283,1.08,0.353,0.874,0.404,-0.0195,-0.182,0.256,0.0437,0.555,0.153,-0.0277,0.19,-0.225,0.139,0.678,0.422,-0.219
GCTGCTAGGTGAACTGATGGTCAGCTAAAGCTCG,3.85,2.6,-0.641,-1.06,-0.326,-0.0218,-0.684,0.388,-1.4,0.944,0.715,0.956,0.47,-0.22,0.333,1.03,-0.574,-0.742
ACTTTCGGGTCAACGAGGTTATAGCACGCGTATA,3.31,4.16,1.8,1.14,2.32,5.37,6.97,4.91,1.53,4.29,3.85,5.69,5.44,3.12,6.2,4.62,3.51,4.05
CAGCCTAGGTCAGGGCCAGTATGGGAGGAACGTT,0.702,1.59,-1.71,-1.33,0.437,0.196,-0.864,0.839,-0.701,3.43,2.38,3.22,3.76,-0.69,1.38,1.95,0.312,-0.378
TCTGCTAGGTCTGTTGGTCAGCTAACGAGCTGCC,0.324,0.208,0.17,0.0841,-1.76,-0.467,-0.379,-0.461,-1.79,0.107,-0.195,-0.258,-0.599,0.00538,-0.403,-0.454,-0.978,-1.23
CCTACTGGGCCAAGGTCGTTGATCAGTCAAAGCA,3.4,3.41,-1.53,-1.31,-0.148,0.637,0.241,0.405,-0.549,1.09,0.763,0.488,0.541,-0.262,0.465,1.31,0.184,1.19
ATCGAAAGGTCGAGGTGGGTATAGAGAAAGGGAA,0.271,1.55,0.846,1.16,2.17,2.99,0.988,3.5,1.9,4.34,3.07,4.26,4.29,1.35,4.24,2.64,0.668,1.09
AGTCAAAGTCCACTAGGTAACGTAAGATTCAGCT,1.22,1.83,0.418,0.228,0.527,-0.372,0.0413,-0.205,0.764,1.44,0.615,0.39,0.85,0.801,-0.0426,0.284,0.284,-0.159
TCGGGTAGGTTAGTCGGGGCATTCAGCCAACATA,1.77,1.67,0.234,0.0537,0.765,0.737,0.967,0.254,0.816,1.21,1.24,0.503,0.704,0.58,0.0388,1.57,1.21,1.08
AAAGACAGGTGATGAAGGTAACTCAGGCTATCAT,0.0134,0.744,0.665,-0.142,0.408,0.0948,0.956,0.223,1,0.438,0.516,0.231,0.563,-0.304,0.572,1.23,0.466,0.111
TCATATAGGTAAAGGCGAAAGTCGAACGATATGA,3.49,2.3,1.22,0.996,0.221,-0.107,0.0413,0.124,0.504,0.399,-0.012,0.425,0.439,0.563,0.727,-0.186,-0.507,-0.251
AGAACGAGGGCACGCTGAGTTGATAGCTGAGTAG,4.41,3.75,0.643,0.101,0.829,1.57,0.136,1,-0.945,2.57,1.13,2.07,2.06,2.15,1.37,1.92,-0.0647,1.7
AGTCAAAGTTCACTTGGTAACGTAAGATTCAGCT,0.263,2.42,1.28,0.299,1.76,4.17,2.53,2.62,0.876,4.58,3.71,4.88,5.66,4.24,3.44,1.6,-0.48,4.05
GCTTTTAGTTGAAAGGGCAACCGAATGATTCTCG,0.524,0.732,0.316,0.582,0.658,0.695,-0.255,0.953,-0.0621,2.16,1.78,1.2,1.29,0.971,1.06,0.54,-0.708,-0.32
TCATATAGGTAAAGGTGAGAGTCGAACGATATGA,4.15,4,1.24,1.62,0.906,0.649,0.0264,1.29,0.387,1.69,1.28,1.29,1.33,0.713,1.64,0.888,-0.508,-0.128
AGAACGAGGGCAATGACTTGATAGCACGGGTGGC,3.17,2.49,0.669,-0.215,0.348,0.345,0.000958,0.436,-0.218,2.11,1.08,1.18,1.67,1.64,1.08,0.826,0.042,0.435
